Data from ChEMBL document CHEMBL4513216, “Probing the Open Global Health Chemical Diversity Library for Multistage-Active Starting Points for Next-Generation Antimalarials” (ACS Infect Dis, 2020).
The campaign covered roughly 69,000 compounds. About 8,600 (12%) showed an effect of 50% or more. The list comes from a sample in which strong results are over-represented; it also holds similar structures and randomly drawn compounds.

Test system: Plasmodium berghei
Assay: Screen against P. berghei liver stage (PbLuc), transformed with Luciferase, at 10uM
Assay type: functional, HepG2
Details: tested at 10 uM

Question: Which INHIBITION does the source give for CC(=O)c1cccc(OCCCC(=O)N(C)CC(N)=O)c1 here?
Answer: Its INHIBITION is -25.1%.

Question: With O=C(c1ccncc1)N1CCCC2(COCCN(c3ccccc3)C2)C1 (configuration not stated) as the compound, how does the INHIBITION read?
Answer: The INHIBITION was -6.82%.

Question: How did the INHIBITION turn out when O=C([C@H]1CCCO1)N1CC[C@@H](O)[C@@H]1Cc1ccccc1 was run?
Answer: The INHIBITION was 21.1%.

Question: With COc1ccc(CNC(C)c2cn[nH]c2C)cc1 (configuration not stated) as the compound, how does the INHIBITION read?
Answer: The INHIBITION was 11.8%.

Question: For O=c1c(S(=O)(=O)N2CCCC2)cccn1Cc1ccccc1Cl, which INHIBITION is on record?
Answer: Its INHIBITION is 29.6%.

Question: How did the INHIBITION turn out when CC(C)c1nn(C)c(N2CCOCC2)c1CNC(C)c1ccco1 (configuration not stated) was run?
Answer: Its INHIBITION is 4.52%.

Question: Cc1cccn2cc(CNS(=O)(=O)N3CCOCC3)nc12 was tested. Which INHIBITION did it give?
Answer: The INHIBITION was 19.8%.

Question: With COc1ncccc1C(=O)NCCn1cnc(C)cc1=O as the compound, how does the INHIBITION read?
Answer: The INHIBITION was -70.7%.

Question: For Cc1nc(C(=O)N2CCN(S(C)(=O)=O)CC2)c(-c2ccccc2Cl)s1, which INHIBITION is on record?
Answer: Its INHIBITION is 23%.

Question: Which INHIBITION does the source give for O=C(c1ccsc1)N1CCc2ncc(Cn3cncn3)n2CC1 here?
Answer: The INHIBITION was 62.5%.

Question: Which INHIBITION does the source give for CC(C)Oc1ccc(CN2CCCC(N3CCCC3)C2)cc1CO (configuration not stated) here?
Answer: Its INHIBITION is 20%.

Question: For COC1CN(C(=O)CC2CCCC2)CCC(=O)N(C)c2ccccc21 (configuration not stated), which INHIBITION is on record?
Answer: The INHIBITION was 11.6%.

Question: How did the INHIBITION turn out when CN(CCc1ccccn1)C(=O)Nc1cccnc1N1CCCC1 was run?
Answer: The INHIBITION was 44.7%.

Question: With COCCCN1CCCN(C(C)c2nc(C3CC3)no2)CC1 (configuration not stated) as the compound, how does the INHIBITION read?
Answer: The INHIBITION was 54.9%.

Question: With O=C(NCCc1nncn1C1CC1)C1SCCc2ccccc21 (configuration not stated) as the compound, how does the INHIBITION read?
Answer: Its INHIBITION is -4.13%.

Question: CCNc1ncc(CN2C[C@H](C3CC3)[C@@H](N)C2)cn1 was tested. Which INHIBITION did it give?
Answer: Its INHIBITION is 23.9%.

Question: Which INHIBITION does the source give for Cc1nccc(N[C@H]2CN(CC(C)(C)N3CCOCC3)C[C@@H]2C2CC2)n1 here?
Answer: The INHIBITION was -10.6%.

Question: Brc1cc2c(cc1CN1CCC(N3CCCCC3)CC1)OCCO2 was tested. Which INHIBITION did it give?
Answer: The INHIBITION was 77.9%.

Question: CN(CC1Cc2ccccc2CN1C)c1nc(N)nc2c1CCNCC2 (configuration not stated) was tested. Which INHIBITION did it give?
Answer: The INHIBITION was 30.8%.

Question: Which INHIBITION does the source give for Cc1ccc(-c2nc(CN3CCn4c(nnc4C4CC4)C3)co2)c(C)c1 here?
Answer: Its INHIBITION is 54.4%.

Question: O=C(c1ccc(Br)o1)N1CCN(Cc2ccc(OC(F)(F)F)cc2)CC1 was tested. Which INHIBITION did it give?
Answer: The INHIBITION was 90%.

Question: Cc1ccc(S(=O)(=O)NC[C@H]2OC[C@@H](NCc3ccccc3)[C@@H]2O)cc1 was tested. Which INHIBITION did it give?
Answer: Its INHIBITION is 20.7%.

Question: With O=C(Cc1cccs1)NS(=O)(=O)c1cccc2cnccc12 as the compound, how does the INHIBITION read?
Answer: Its INHIBITION is 36.3%.

Question: Which INHIBITION does the source give for O=C(CN1CC(n2cccn2)C1)NCCCN1CCCC1=O here?
Answer: Its INHIBITION is 28.8%.

Question: With COc1cc(CNC(c2ccccc2)c2nccn2C)cc(OC)c1 (configuration not stated) as the compound, how does the INHIBITION read?
Answer: Its INHIBITION is -76.15%.

Question: How did the INHIBITION turn out when CCCC(=O)N1CCC(C(=O)NCCNc2ncccn2)CC1 was run?
Answer: Its INHIBITION is 21.6%.

Question: For Cc1ccc(F)c2c1N(C(=O)c1cn(CC(=O)N(C)C)nn1)CCC2, which INHIBITION is on record?
Answer: The INHIBITION was -9.21%.

Question: For CNC(=O)c1cc2c(nc1NCC(C)C)CCN(CC1CC1)CC2, which INHIBITION is on record?
Answer: The INHIBITION was 86.7%.

Question: For Cc1nc(NS(=O)(=O)c2ccc(F)c(Br)c2)no1, which INHIBITION is on record?
Answer: The INHIBITION was 10.6%.

Question: How did the INHIBITION turn out when CCN(CC)CCn1cc(NC2CCN(C(C)(C)C)CC2)cn1 was run?
Answer: The INHIBITION was -13.1%.

Question: For Cc1nc(C(=O)N2CCCC2c2c(C)nn(C)c2C)cs1 (configuration not stated), which INHIBITION is on record?
Answer: Its INHIBITION is 13.3%.

Question: Which INHIBITION does the source give for O=C(O)C1(Cc2cccc(-c3ccc(F)c(F)c3)c2)CCOCC1 here?
Answer: Its INHIBITION is 58.6%.
